Sequences and labels used below:
B1: CTTA (dsDNA)
DNA 1: GCTATCTAGTGCTCAGTACGCACTGCTTAAGGAAACTTCTGGCAGGACCAGGTCATGAGATCGGAAGAGCACACGTCTGAACTCCAGTCA
DNA 2: TGACTGGAGTTCAGACGTGTGCTCTTCCGATCTCATGACCTGGTCCTGCCAGAAGTTTCCTTAAGCAGTGCGTACTGAGCACTAGATAGC
RNA: AAUUUCUACUCUUGUAGAUAGGAAACUUCUGGCAGGACC
B2: TATG (dsDNA)
DNA 1: GCTATCTAGTGCTCAGTACGCACTGTATGAGGAAACTTCTGGCAGGACCAGGTCATGAGATCGGAAGAGCACACGTCTGAACTCCAGTCA
DNA 2: TGACTGGAGTTCAGACGTGTGCTCTTCCGATCTCATGACCTGGTCCTGCCAGAAGTTTCCTCATACAGTGCGTACTGAGCACTAGATAGC
RNA: AAUUUCUACUCUUGUAGAUAGGAAACUUCUGGCAGGACC
B3: CTTG (dsDNA)
DNA 1: GCTATCTAGTGCTCAGTACGCACTGCTTGAGGAAACTTCTGGCAGGACCAGGTCATGAGATCGGAAGAGCACACGTCTGAACTCCAGTCA
DNA 2: TGACTGGAGTTCAGACGTGTGCTCTTCCGATCTCATGACCTGGTCCTGCCAGAAGTTTCCTCAAGCAGTGCGTACTGAGCACTAGATAGC
RNA: AAUUUCUACUCUUGUAGAUAGGAAACUUCUGGCAGGACC
B4: TCCC (dsDNA)
DNA 1: GCTATCTAGTGCTCAGTACGCACTGTCCCAGGAAACTTCTGGCAGGACCAGGTCATGAGATCGGAAGAGCACACGTCTGAACTCCAGTCA
DNA 2: TGACTGGAGTTCAGACGTGTGCTCTTCCGATCTCATGACCTGGTCCTGCCAGAAGTTTCCTGGGACAGTGCGTACTGAGCACTAGATAGC
RNA: AAUUUCUACUCUUGUAGAUAGGAAACUUCUGGCAGGACC
B5: TATA (dsDNA)
DNA 1: GCTATCTAGTGCTCAGTACGCACTGTATAAGGAAACTTCTGGCAGGACCAGGTCATGAGATCGGAAGAGCACACGTCTGAACTCCAGTCA
DNA 2: TGACTGGAGTTCAGACGTGTGCTCTTCCGATCTCATGACCTGGTCCTGCCAGAAGTTTCCTTATACAGTGCGTACTGAGCACTAGATAGC
RNA: AAUUUCUACUCUUGUAGAUAGGAAACUUCUGGCAGGACC
B6: GTTT (dsDNA)
DNA 1: GCTATCTAGTGCTCAGTACGCACTGGTTTAGGAAACTTCTGGCAGGACCAGGTCATGAGATCGGAAGAGCACACGTCTGAACTCCAGTCA
DNA 2: TGACTGGAGTTCAGACGTGTGCTCTTCCGATCTCATGACCTGGTCCTGCCAGAAGTTTCCTAAACCAGTGCGTACTGAGCACTAGATAGC
RNA: AAUUUCUACUCUUGUAGAUAGGAAACUUCUGGCAGGACC
B7: TATC (dsDNA)
DNA 1: GCTATCTAGTGCTCAGTACGCACTGTATCAGGAAACTTCTGGCAGGACCAGGTCATGAGATCGGAAGAGCACACGTCTGAACTCCAGTCA
DNA 2: TGACTGGAGTTCAGACGTGTGCTCTTCCGATCTCATGACCTGGTCCTGCCAGAAGTTTCCTGATACAGTGCGTACTGAGCACTAGATAGC
RNA: AAUUUCUACUCUUGUAGAUAGGAAACUUCUGGCAGGACC
B8: GTTG (dsDNA)
DNA 1: GCTATCTAGTGCTCAGTACGCACTGGTTGAGGAAACTTCTGGCAGGACCAGGTCATGAGATCGGAAGAGCACACGTCTGAACTCCAGTCA
DNA 2: TGACTGGAGTTCAGACGTGTGCTCTTCCGATCTCATGACCTGGTCCTGCCAGAAGTTTCCTCAACCAGTGCGTACTGAGCACTAGATAGC
RNA: AAUUUCUACUCUUGUAGAUAGGAAACUUCUGGCAGGACC
B9: CTTT (dsDNA)
DNA 1: GCTATCTAGTGCTCAGTACGCACTGCTTTAGGAAACTTCTGGCAGGACCAGGTCATGAGATCGGAAGAGCACACGTCTGAACTCCAGTCA
DNA 2: TGACTGGAGTTCAGACGTGTGCTCTTCCGATCTCATGACCTGGTCCTGCCAGAAGTTTCCTAAAGCAGTGCGTACTGAGCACTAGATAGC
RNA: AAUUUCUACUCUUGUAGAUAGGAAACUUCUGGCAGGACC
B10: GTTC (dsDNA)
DNA 1: GCTATCTAGTGCTCAGTACGCACTGGTTCAGGAAACTTCTGGCAGGACCAGGTCATGAGATCGGAAGAGCACACGTCTGAACTCCAGTCA
DNA 2: TGACTGGAGTTCAGACGTGTGCTCTTCCGATCTCATGACCTGGTCCTGCCAGAAGTTTCCTGAACCAGTGCGTACTGAGCACTAGATAGC
RNA: AAUUUCUACUCUUGUAGAUAGGAAACUUCUGGCAGGACC
B11: GTTA (dsDNA)
DNA 1: GCTATCTAGTGCTCAGTACGCACTGGTTAAGGAAACTTCTGGCAGGACCAGGTCATGAGATCGGAAGAGCACACGTCTGAACTCCAGTCA
DNA 2: TGACTGGAGTTCAGACGTGTGCTCTTCCGATCTCATGACCTGGTCCTGCCAGAAGTTTCCTTAACCAGTGCGTACTGAGCACTAGATAGC
RNA: AAUUUCUACUCUUGUAGAUAGGAAACUUCUGGCAGGACC
B12: CTTC (dsDNA)
DNA 1: GCTATCTAGTGCTCAGTACGCACTGCTTCAGGAAACTTCTGGCAGGACCAGGTCATGAGATCGGAAGAGCACACGTCTGAACTCCAGTCA
DNA 2: TGACTGGAGTTCAGACGTGTGCTCTTCCGATCTCATGACCTGGTCCTGCCAGAAGTTTCCTGAAGCAGTGCGTACTGAGCACTAGATAGC
RNA: AAUUUCUACUCUUGUAGAUAGGAAACUUCUGGCAGGACC
B13: TCTA (dsDNA)
DNA 1: GCTATCTAGTGCTCAGTACGCACTGTCTAAGGAAACTTCTGGCAGGACCAGGTCATGAGATCGGAAGAGCACACGTCTGAACTCCAGTCA
DNA 2: TGACTGGAGTTCAGACGTGTGCTCTTCCGATCTCATGACCTGGTCCTGCCAGAAGTTTCCTTAGACAGTGCGTACTGAGCACTAGATAGC
RNA: AAUUUCUACUCUUGUAGAUAGGAAACUUCUGGCAGGACC

For one assay, the target named is dAsCas12a WT (Acidaminococcus sp., UniProt U2UMQ6 1-1307, D908A;E993A;D1235A). The experiment in a line: Spec-seq (native PAGE EMSA with sequencing of bound and unbound); 25 mM Tris-HCl pH 7.4, 150 mM KCl, 5 mM MgCl2, 10% glycerol, 1 mM DTT, 40 ng/uL salmon sperm DNA; 400 nM Cas12a, 480 nM crRNA, 50 nM library, 37 C 1 h; native P; high values mean tight binding.
Conditions: not given
For orientation: In EMSA bound probe runs differently from free probe, usually more slowly.
Take B1: the binding signal is -6.66 lnKA.

Consider B2, for which the binding signal was -9 lnKA.

The molecule B3 came in with a binding signal of -7.38 lnKA.

With B4, the binding signal was -8.69 lnKA.

For B5, the binding signal is -8 lnKA.

B6 registered a binding signal of -8.41 lnKA.

For the molecule B7, the binding signal is -8.56 lnKA.

In turn, B8 returned a binding signal of -7.73 lnKA.

In the case of B9, the binding signal was -8.63 lnKA.

The molecule B10 gave a binding signal of -7.08 lnKA.

In turn, B11 returned a binding signal of -6.86 lnKA.

As to B12, the binding signal was -6.68 lnKA.

For B13, the binding signal is -6.18 lnKA.

The next assay addresses dAsCas12a Ultra (Acidaminococcus sp., UniProt U2UMQ6 1-1307, M537R;F870L;D908A;E993A;D1235A). Put plainly: Spec-seq (native PAGE EMSA with sequencing of bound and unbound); 25 mM Tris-HCl pH 7.4, 150 mM KCl, 5 mM MgCl2, 10% glycerol, 1 mM DTT, 40 ng/uL salmon sperm DNA; 400 nM Cas12a, 480 nM crRNA, 50 nM library, 37 C 1 h; native PAGE at room temperature; high values mean tight binding. To be noted: protein: recombinant.
For B1, the binding signal is -4.22 lnKA.

On to B2, for which the binding signal is -8.06 lnKA.

Consider B3, for which the binding signal was -5.08 lnKA.

Consider B4, for which the binding signal was -6.14 lnKA.

In the case of B5, the binding signal was -7.14 lnKA.

As to B6, the binding signal was -7.18 lnKA.

In the case of B7, the binding signal is -7.72 lnKA.

On to B8, for which the binding signal was -5.6 lnKA.

On to B9, for which the binding signal was -7.25 lnKA.

As for B10, the binding signal is -4.74 lnKA.

With B11, the binding signal is -4.67 lnKA.

In the case of B12, the binding signal was -4.32 lnKA.

For the molecule B13, the binding signal is -3.71 lnKA.

Another assay deals with dAsCas12a E174R (Acidaminococcus sp., UniProt U2UMQ6 1-1307, E174R;D908A;E993A;D1235A). The assay is described as above. To be noted: protein: recombinant.
With B1, the binding signal is -2.38 lnKA.

Turning to B2, the binding signal was -6.65 lnKA.

Regarding B3, the binding signal was -4.65 lnKA.

In the case of B4, the binding signal was -6.06 lnKA.

Consider B5, for which the binding signal was -4.71 lnKA.

For B6, the binding signal was -6.98 lnKA.

Regarding B7, the binding signal was -6.33 lnKA.

As for B8, the binding signal was -5.33 lnKA.

With B9, the binding signal is -6.84 lnKA.

For the molecule B10, the binding signal is -4.51 lnKA.

As for B11, the binding signal was -3 lnKA.

As for B12, the binding signal was -3.79 lnKA.

For the molecule B13, the binding signal is -2.54 lnKA.

Another assay addresses dAsCas12a S542R (Acidaminococcus sp., UniProt U2UMQ6 1-1307, S542R;D908A;E993A;D1235A). Described as above. To be noted: protein: recombinant.
Regarding B1, the binding signal is -4.07 lnKA.

On to B2, for which the binding signal was -7.42 lnKA.

Turning to B3, the binding signal was -5.07 lnKA.

On to B4, for which the binding signal was -1.93 lnKA.

Regarding B5, the binding signal is -6.54 lnKA.

With B6, the binding signal is -7.04 lnKA.

In the case of B7, the binding signal was -7.21 lnKA.

Regarding B8, the binding signal was -5.32 lnKA.

Take B9: the binding signal is -7.35 lnKA.

For the molecule B10, the binding signal was -4.83 lnKA.

Take B11: the binding signal was -4.46 lnKA.

Take B12: the binding signal is -4.75 lnKA.

For the molecule B13, the binding signal was -4.59 lnKA.

A further assay addresses dAsCas12a K548R (Acidaminococcus sp., UniProt U2UMQ6 1-1307, K548R;D908A;E993A;D1235A). The description is as above. To be noted: protein: recombinant.
As to B1, the binding signal is -5.75 lnKA.

Consider B2, for which the binding signal is -7.66 lnKA.

In the case of B3, the binding signal is -6.66 lnKA.

Regarding B5, the binding signal is -6.91 lnKA.

Take B6: the binding signal is -8.38 lnKA.

Take B7: the binding signal is -6.57 lnKA.

As for B8, the binding signal was -6.8 lnKA.

Consider B9, for which the binding signal is -8.41 lnKA.

For B10, the binding signal was -5.84 lnKA.

Take B11: the binding signal was -6 lnKA.

For the molecule B12, the binding signal was -5.73 lnKA.

On to B13, for which the binding signal was -8.57 lnKA.

A further assay addresses d-enCas12a (Acidaminococcus sp., UniProt U2UMQ6 1-1307, E174R;S542R;K548R;D908A;E993A;D1235A). Described as above. The following applies: protein: recombinant.
On to B1, for which the binding signal was -0.581 lnKA.

With B2, the binding signal was -1.93 lnKA.

Take B3: the binding signal was -1.7 lnKA.

On to B4, for which the binding signal was -0.958 lnKA.

B5: the binding signal is -0.769 lnKA.

Turning to B6, the binding signal was -2.65 lnKA.

In the case of B7, the binding signal is -0.993 lnKA.

Regarding B8, the binding signal was -1.41 lnKA.

On to B9, for which the binding signal is -2.97 lnKA.

Take B10: the binding signal was -0.632 lnKA.

For the molecule B11, the binding signal is -0.547 lnKA.

Take B12: the binding signal is -0.728 lnKA.

On to B13, for which the binding signal is -3.31 lnKA.

The target in a further assay is d-enCas12a-Ultra (Acidaminococcus sp., UniProt U2UMQ6 1-1307, E174R;S542R;K548R;M537R;F870L;D908A;E993A;D1235A). The description is as above. To be noted: protein: recombinant.
For B1, the binding signal is -0.177 lnKA.

As for B2, the binding signal is -0.687 lnKA.

In the case of B3, the binding signal was -0.41 lnKA.

For the molecule B4, the binding signal is -0.245 lnKA.

Regarding B5, the binding signal is -0.324 lnKA.

In the case of B6, the binding signal is -0.552 lnKA.

As to B7, the binding signal was -0.399 lnKA.

In the case of B8, the binding signal is -0.361 lnKA.

Turning to B9, the binding signal is -0.647 lnKA.

As for B10, the binding signal is -0.198 lnKA.

B11: the binding signal is -0.184 lnKA.

For the molecule B12, the binding signal was -0.217 lnKA.

With B13, the binding signal was -0.837 lnKA.
